Experimental data reported in PubChem BioAssay AID1259318 (Sanford-Burnham Center for Chemical Genomics, 2017).
Out of some 370,000 compounds screened, about 3,000 (0.81%) were called active.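 The calls were made as follows: active = activity above about 14% (limit read from the data; passing the limit was not always enough); inactive = the rest.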 For the sample, actives were picked, then their nearest neighbours and some compounds at random.

Target: Nuclear receptor subfamily 1 group D member 1 (Homo sapiens) (UniProt P20393)
Sequence (P20393 whole entry, looked up): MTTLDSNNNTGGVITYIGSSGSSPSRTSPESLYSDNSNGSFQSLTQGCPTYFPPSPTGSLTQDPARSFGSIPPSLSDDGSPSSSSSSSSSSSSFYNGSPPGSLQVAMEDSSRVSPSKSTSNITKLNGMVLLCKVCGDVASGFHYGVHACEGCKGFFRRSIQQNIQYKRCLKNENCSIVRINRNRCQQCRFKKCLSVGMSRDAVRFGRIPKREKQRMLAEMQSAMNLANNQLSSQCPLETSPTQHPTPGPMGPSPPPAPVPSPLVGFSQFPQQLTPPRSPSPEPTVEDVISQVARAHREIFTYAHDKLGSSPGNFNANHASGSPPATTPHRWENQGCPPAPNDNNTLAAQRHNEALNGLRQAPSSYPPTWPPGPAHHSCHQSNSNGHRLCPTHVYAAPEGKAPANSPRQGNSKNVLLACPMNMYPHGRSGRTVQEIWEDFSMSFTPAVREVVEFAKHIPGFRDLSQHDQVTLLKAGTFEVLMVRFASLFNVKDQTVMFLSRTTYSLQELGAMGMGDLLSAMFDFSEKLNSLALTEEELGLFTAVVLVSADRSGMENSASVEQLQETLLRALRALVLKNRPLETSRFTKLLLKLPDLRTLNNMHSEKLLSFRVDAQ
Assay: modulators of Rev-erb alpha DNA binding, primary screen, biochemical, FITC-DNA, fluorescence polarization, uHTS (AID 1259318);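 also: 0% = DMSO wells with 35 nM protein and 100% = DMSO wells with 750 nM protein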
Details: Rev-erbα–FITC-DNA binding, 90 min, at 10 µM, active compounds read high

| SMILES | activity |
| --- | --- |
| CCc1ccc(-c2cc3c(=O)n(CC(=O)NCCCN4CCN(Cc5ccccc5)CC4)nc(C)n3n2)cc1 | 2.85% (inactive) |
| O=C(NCc1ccc2c(c1)OCO2)c1c(O)nc2sccn2c1=O | -1.37% (inactive) |
| COc1ccc(S(=O)(=O)N2CCN(c3cnccn3)CC2)cc1 | 0.63% (inactive) |
| Cc1cc(/C=C(/C#N)C(=O)Nc2ccc(Cl)cc2)c(C)n1-c1cccnc1 | 23.3% (active) |
| Cc1ccc(C(=O)Nc2nnc(-c3cccs3)s2)cc1C | 22.5% (active) |
| CN(C)S(=O)(=O)c1ccc(N2CCCC2)c(C(=O)Nc2ccc(Br)cc2F)c1 | 23.1% (active) |
| CC1(Cc2cccc(C#N)c2)C(=O)Nc2ccc(-c3cccc(C(F)(F)F)c3)cc21 (stereo unspecified) | 0.78% (inactive) |
| CCOc1ccc(NC(=O)CSc2nncn2C)cc1 | 3.05% (inactive) |
| O=C(c1cccc(C(F)(F)F)c1)N1CC[C@H]2[C@H](CCCN2Cc2cc(F)cc(F)c2)C1 | 0.92% (inactive) |
| COC(=O)C12C=C3CC(c4ccccc4)=C3C(=O)N1Cc1[nH]c3ccccc3c1C2 (stereo unspecified) | -0.17% (inactive) |
| CCCCN(CCCC)CCNC(=O)CN1C(=O)COc2ccc(S(=O)(=O)N3CCOCC3)cc21 | 2.87% (inactive) |
| CCCCCCCCCCCCCCCCO | 2.41% (inactive) |
| CN(C)CCc1c[nH]c2ccc(Cn3cncn3)cc12 | -0.58% (inactive) |
| CCn1c(SCC(C)=O)nc2sc3c(c2c1=O)CCCC3 | -1.07% (inactive) |
| Cc1cc(NCc2cccnc2)no1 | 2.81% (inactive) |
| CC(=O)Nc1ccc(S(=O)(=O)N2CCN(S(=O)(=O)c3cccs3)CC2)cc1 | -1.45% (inactive) |
| CCOC(=O)C1CCN(C(=O)CN2C(=O)NC(C)(c3ccc4cc(OC)ccc4c3)C2=O)CC1 (stereo unspecified) | -4.48% (inactive) |
| COc1ccc(Cl)cc1NC(=O)C1CC(=O)N(c2ccc(F)cc2)C1 (stereo unspecified) | -2.88% (inactive) |
| CCC1CCC2(CC1)NC(=O)N(CC(=O)Nc1ccc(OC)cc1)C2=O (stereo unspecified) | -2.27% (inactive) |
| Cc1nn(CCOc2ccc(Br)cc2)c(C)c1[N+](=O)[O-] | 3.89% (inactive) |
| CN1C(=O)c2ccc(NC(=O)c3c(F)c(F)c(F)c(F)c3F)cc2C1=O | -2.78% (inactive) |
| CCOC(=O)N1CCN(c2cc(C)c([N+](=O)[O-])cc2F)CC1 | -1.95% (inactive) |
| COC(=O)c1ccc(NC(=O)c2cc(Cl)ccc2OC)cc1 | 46.1% (active) |
| CN(C)S(=O)(=O)c1ccc(N2CCCC2)c(C(=O)Nc2cccc(F)c2)c1 | 6.34% (inactive) |
| COCc1c(C(=O)N/N=C/C2CC=CCC2)nnn1-c1nonc1N (stereo unspecified) | -3.01% (inactive) |
| CCOc1ccc(C(=O)Nc2nccs2)cc1[N+](=O)[O-] | 13.7% (inactive) |

| SMILES | activity |
| --- | --- |
| CCCCNC(=O)CSc1nccn1Cc1ccccc1 | -5.53% (inactive) |
| C=CCn1c(=NC(=O)c2ccc(S(=O)(=O)N3CCCC3)cc2)sc2cc(NC(C)=O)ccc21 | 51.5% (active) |
| CCOC(=O)c1ccc(NC(=O)Cn2cnc3cc(C)c(C)cc32)cc1 | 1.51% (inactive) |
| CC1(C)C(C=C(Cl)Cl)C1C(=O)N(Cc1ccc(Cl)cc1)C1CCS(=O)(=O)C1 (stereo unspecified) | 2.8% (inactive) |
| COc1ccccc1NC(=O)COc1ccc(C(=O)OCC(=O)N(C(C)C)C(C)C)cc1OC | 0.89% (inactive) |
| COc1ccc(CCNC(=O)CSc2nnc(-c3cccc(F)c3)o2)cc1OC | 6.95% (inactive) |
| O=C(CCC(=O)c1cccs1)NC1CCCCCC1 | 3.87% (inactive) |
| CCn1c(CNC(=O)c2ccco2)nnc1SCC(=O)Nc1cccc(F)c1 | -8.25% (inactive) |
| Cc1ccc(-n2nc3cc(C)c(NC(=O)c4cccnc4)cc3n2)cc1 | 36.7% (active) |
| Cc1ccc(C)c2c1cc(C)c1nnc(SCC(=O)Nc3cccc(C(=O)O)c3)n12 | -2.26% (inactive) |
| Cc1ccc2c(C(=O)CN3CCCC3)c(C)[nH]c2c1 | -0.66% (inactive) |
| O=C(CSc1ncnc2c1oc1ccccc12)NC1CCCC1 | -1.38% (inactive) |
| C/C(=N\NC(=O)c1cc2c(s1)CCC(C)C2)c1cccnc1 (stereo unspecified) | -5.04% (inactive) |
| CCN(CC)C(=O)CC[C@@H]1CC[C@]2(CCCN(S(=O)(=O)C3CCCCC3)C2)O1 | -2.68% (inactive) |
| COCCCNc1nc2c(-c3cccc(C(F)(F)F)c3)nnn2c2ccccc12 | 15.6% (inactive) |
| Cc1cccc(N(CC(=O)Nc2ccc(-c3nc4ccc(C)cc4s3)cc2)S(C)(=O)=O)c1 | 35.6% (active) |
| O=C(CSc1nc2ncccc2[nH]1)Nc1ccc2c(c1)OCCO2 | -0.69% (inactive) |
| COc1ccc(CN(CCN2CCOCC2)C(=O)c2ccc(C)cc2)cc1OC | -7.19% (inactive) |
| Cc1cc(Br)ccc1NC(=O)c1sc2ncn(CC(=O)N3CCN(c4ccccn4)CC3)c(=O)c2c1C | 58.2% (active) |
| COc1ccc(NC(=O)CSc2ncnc3[nH]ncc23)cc1 | -0.29% (inactive) |
| COc1ccc(CN2C(=O)C(CC(=O)NCCCCc3ccccc3)CC(C(=O)N3CCOCC3)=C2C)cc1 (stereo unspecified) | 0.56% (inactive) |
| O=C(Nc1cc(S(=O)(=O)N2CCOCC2)ccc1OCC(F)(F)F)c1ccc(N2CCCC2=O)cc1 | 3.86% (inactive) |
| C=CCN1[C@H](CC(C)C)COc2cccc(N3CCCC3)c2S1(=O)=O | 5.72% (inactive) |
| CCOC(=O)c1c(NC(=O)C2CC=CCC2C(=O)O)sc(C)c1CC (stereo unspecified) | -10.6% (inactive) |
| COc1ccc(N(CC(=O)NCc2ccc(F)cc2)C(=O)CCC(=O)Nc2nccs2)cc1 | -2.56% (inactive) |
| C=C(C)C1CC=C(C)/C(=N\NC(=O)CNc2ccccc2OC)C1 (stereo unspecified) | 28.5% (active) |

| SMILES | activity |
| --- | --- |
| CCOC(=O)c1cc(-c2nnc(-c3cc(OC)c(OC)c(OC)c3)o2)c(C)nc1C | 9.45% (inactive) |
| CCn1c(=O)n2n(c1=O)[C@@]1(C=C3CCCC[C@H]32)N=C(NC(=O)c2ccccc2)N(Cc2ccccc2)[C@H]1Cc1ccccc1 | -9.89% (inactive) |
| CN1CCc2nc(SC(C(=O)O)c3ccccc3)c(C#N)c(-c3cccs3)c2C1 (stereo unspecified) | -2.52% (inactive) |
| CCOC(=O)c1ccc(NC(=S)N2CCN(c3ccccn3)CC2)cc1 | 26.1% (active) |
| Cn1c(=O)[nH]c(=O)c2c1nc(CN(Cc1ccccc1)Cc1ccccc1)n2CCN1CCOCC1 | -1.09% (inactive) |
| O=C(O)C1=CCCN(CCON=C(c2ccccc2)c2ccccc2)C1 | -6.65% (inactive) |
| COc1ccc(N(C(=O)c2snc(C(N)=O)c2N)C(C(=O)NC2CCCC2)c2ccco2)cc1OC (stereo unspecified) | 4.63% (inactive) |
| Cc1ccc(-c2ccc(CN3C(C)C(=O)N(Cc4cn(CCC5OCCCO5)nn4)CCS3(=O)=O)cc2)cc1 (stereo unspecified) | 1.81% (inactive) |
| CCCc1nc2c(C)cc(-c3nc4ccccc4n3C)cc2n1Cc1ccc(-c2ccccc2C(=O)O)cc1 | 3.42% (inactive) |
| COc1ccc(CNC(=O)c2nnn(CC(=O)Nc3cc(C)cc(C)c3)c2N)cc1 | 33.3% (active) |
| COC(=O)/C(=C1\Oc2ccc(C(C)(C)C)cc2S1)C(F)(F)F | 2.88% (inactive) |
| CCCCCC(=O)Nc1ccc(-c2cn3cccnc3n2)cc1 | -0.67% (inactive) |
| Cc1nc(SCC(=O)Nc2cc(C)on2)c2c3c(sc2n1)CCCC3 | 27% (active) |
| CCOC(=O)c1c(C)oc2cc(Br)c(OCC(N)=O)cc12 | 27.8% (active) |
| CCCc1nc(SCC(=O)Nc2ccc(S(=O)(=O)N(C)C)cc2)c2ccccc2n1 | 28% (active) |
| CC(C)N(C(=O)CSc1nc(COc2ccccc2)nc2ccccc12)C(C)C | 4.08% (inactive) |
| O=C(COC(=O)c1cccc(Cl)c1)Nc1ccc2[nH]c(=O)[nH]c2c1 | -0.59% (inactive) |
| O=C(COC(=O)c1cccc(Cl)c1)NC1CCCCCCC1 | -7.98% (inactive) |
| Cc1cc(=O)oc2c(C(=O)c3ccccc3)c(OCC(N)=O)ccc12 | 1.4% (inactive) |
| COCCN1C2=C(COC(C)(C)C2)C(=S)NC1c1ccccc1 (stereo unspecified) | 1.37% (inactive) |
| N#C/C(=C\c1cccnc1)C(=O)Nc1ccc(SC(F)F)cc1 | -6.19% (inactive) |
| COCCOC(=O)c1c(C)oc2cc(Br)c(OCC(N)=O)cc12 | -0.63% (inactive) |
| CC(C)C(C#CC1CC1)N(Cc1ccc2c(c1)OCO2)C(N)=NC(=O)/C=C/c1cccc(C(F)(F)F)c1 (stereo unspecified) | -2.7% (inactive) |
| CCOC(=O)C1CCN(C(=O)C(C)(C)NC(=O)Nc2ccccc2Cl)CC1 | -6.49% (inactive) |
